High-throughput results from PubChem.
Peg3 promoter – reduces Peg3 promoter-driven luciferase expression in HeLa; HeLa PEG-Prom luciferase reporter, luminescence, overnight; inhibition, % at 20 µM; 1.7% of 360,000 active;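 active = inhibition of at least 50% at 20 µM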
HSP90 inh – blocks HSP90-mediated luciferase refolding in reticulocyte lysate; Rabbit reticulocyte lysate, luciferase refolding luminescence, 3 h; inhibition, % at 5.6 µM; 0.91% of 290,000 active;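 active = inhibition above the screen-wide mean plus 3 SD, computed separately per campaign, cut at about 16% in these data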;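 also: inhibitors lower the luminescence because luciferase stays unfolded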
KKLEB cytotox – counter-screen for CF NF-kB inhibitors: cytotoxicity; 0.36% of 360,000 active; activity change (cytotoxicity), % at 5 µM; KKLEB CF airway cells viability, ATPlite luminescence, overnight; stronger effect = lower value; cells stimulated with P. aeruginosa culture filtrate;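 active = corrected activity change at or below -50% at 5 µM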
LGR2 antag – inhibitors of bursicon-induced Drosophila LGR2 receptor cAMP signaling | HEK293 LGR2, CRE-luciferase, bursicon-stimulated, 4 h | inhibition, % at 9.99 µM | 0.35% of 380,000 active | AID 720647;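 active = drop in luminescence signal, shown as inhibition above about 50% in the replicate tests, limit read from the data, passing the limit was not always enough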;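 also: agonist challenge used bursicon conditioned medium at about half maximal strength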
CF NFkB inh – inhibitors of cystic fibrosis induced NF-kB | KKLEB NF-kB-GFP reporter, PAF-induced, GFP fluorescence overnight | inhibition, % at 5 µM | 0.86% of 360,000 active | AID 588850;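 active = at least 50% inhibition at 5 µM, scaled per plate between neutral and stimulator controls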;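 also: PAF is a Pseudomonas aeruginosa culture filtrate used as stimulus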
Mdm2-MdmX inh – inhibitors of human Mdm2/MdmX interaction; inhibition, % at 8 µM; O15151+Q00987; 3% of 330,000 active; AID 485346; SaOS-2 split-luciferase Mdm2/MdmX complementation, luminescence;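 active = inhibition of at least 50% at 8 µM in the primary screen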
Mdm2-MdmX conf – human Mdm2/MdmX binding inhibition, confirmed; shares compounds with Mdm2-MdmX inh; luminescent assay; inhibition, % at 8 µM; 55% of 10,000 active; AID 489028; in the data active = inhibition above about 40%
FLuc counter – full-length luciferase inhibition in Mdm2/MdmX counter-screen; shares compounds with Mdm2-MdmX inh; 77% of 6,200 active; SaOS-2 full-length luciferase counterscreen, luminescence; inhibition, % at 8 µM;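 active = mean inhibition at 8 µM reaching about 37%, which flags the compound as non-specific, limit read from the data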;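 also: p53-null SaOS-2 cells with luciferase driven by a doxycycline-inducible promoter; compound on cells about two nights before reading with doxycycline added after day one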
Large screens that a line does not name were inactive (follow-up assays come after a bar, where shown). A selection: hits, their analogues and other compounds. The true share with any hit is near 3.6%.

CCN(CC)c1ccc2cc(C=O)c(=O)oc2c1	none (no result: LGR2 antag)
CC(=O)OCC(=O)[C@@]1(O)CCC2C3CCC4=CC(=O)CCC4(C)C3C(=O)CC21C (stereo partly specified)	none
C[C@@H]1CCCCO[C@H](CN(C)CC2CCCCC2)[C@H](C)CN([C@H](C)CO)C(=O)c2cc(NC(=O)CCC(F)(F)F)ccc2O1	none (no result: Peg3 promoter, HSP90 inh, KKLEB cytotox, CF NFkB inh, Mdm2-MdmX inh)
O=c1/c(=C\c2ccc(O)cc2)sc2n1C(c1ccccc1)C(c1ccccc1)=NN=2 (stereo unspecified)	Mdm2-MdmX inh 79.0 (no result: LGR2 antag) | Mdm2-MdmX conf 42.9 | FLuc counter 50.7
c1cncc(-c2ccc3ncnc(NCc4cccs4)c3c2)c1	none (no result: HSP90 inh)
COc1ccc(S(=O)(=O)Nc2ccc3c(c2)C(=O)N([C@@H](C)CO)C[C@@H](C)[C@@H](CN(C)C(=O)NC2CCCCC2)O3)cc1	none (no result: Peg3 promoter, HSP90 inh, KKLEB cytotox, CF NFkB inh, Mdm2-MdmX inh)
O=C(Nc1ccc(Cl)cc1)N1CCCN(Cc2ccc(F)cc2)C1	Mdm2-MdmX inh 53 | Mdm2-MdmX conf inactive
O=C(Nc1ccc(S(=O)(=O)N2CCOCC2)cc1)c1ccc([N+](=O)[O-])cc1Cl	none
COc1nn(-c2ccccc2)c(=O)c(Cl)c1Cl	Peg3 promoter 105, KKLEB cytotox -66, CF NFkB inh 91, Mdm2-MdmX inh 100 | Mdm2-MdmX conf 62 | FLuc counter inactive
COCCN(C(=O)CCl)C(C(=O)NC1CCCCC1)c1ccccc1C (stereo unspecified)	Peg3 promoter 60.3, Mdm2-MdmX inh 97.2 | Mdm2-MdmX conf 72.2 | FLuc counter 37.9
COc1cc(NC(=O)c2cccs2)c(C(=O)OCC(=O)NC(C)c2ccccc2)cc1OC (stereo unspecified)	none (no result: LGR2 antag)
Cc1cc2cc(CCNC(=O)C3c4ccccc4Oc4ccccc43)c(=O)[nH]c2cc1C	Mdm2-MdmX inh 63 (no result: Peg3 promoter, KKLEB cytotox, LGR2 antag, CF NFkB inh) | Mdm2-MdmX conf inactive
C[C@H]1CCCCO[C@@H](CN(C)Cc2ccncc2)[C@@H](C)CN([C@@H](C)CO)C(=O)c2cc(NC(=O)c3ccccc3)ccc2O1	none (no result: Peg3 promoter, HSP90 inh, KKLEB cytotox, CF NFkB inh, Mdm2-MdmX inh)
COc1cc2c(c(OC)c1OC)-c1ccc(OC)c(=O)cc1[C@@H](NC(C)=O)CC2	Mdm2-MdmX inh 73 | Mdm2-MdmX conf 41 | FLuc counter 98
CC(NCC(O)COCCC12CC3CC(CC(C3)C1)C2)c1ccccc1 (stereo unspecified)	Peg3 promoter 104, Mdm2-MdmX inh 100 | Mdm2-MdmX conf 99 | FLuc counter 37
COc1ccc(CNC(=O)C[C@H]2CC[C@@H](NC(=O)c3cccc(F)c3)[C@H](CO)O2)cc1	none (no result: Peg3 promoter, HSP90 inh, KKLEB cytotox, CF NFkB inh, Mdm2-MdmX inh)
COc1ccc(/C=N/Nc2nnc(-c3ccccc3)c(=O)[nH]2)cc1	Mdm2-MdmX inh 76 | Mdm2-MdmX conf inactive
COc1cc(C(=O)O/N=C(\N)c2ccc([N+](=O)[O-])cc2)cc(OC)c1OC	Mdm2-MdmX inh 75 | Mdm2-MdmX conf inactive | FLuc counter 95
CC1(C)CC[C@@]23CC[C@]4(C)[C@@](OC2=O)(C3C1)[C@H]1O[C@H]1C1[C@@]2(C)CC[C@H](O)C(C)(C)C2CC[C@]14C (stereo partly specified)	Mdm2-MdmX inh 75 (no result: Peg3 promoter, HSP90 inh, KKLEB cytotox, LGR2 antag, CF NFkB inh) | Mdm2-MdmX conf inactive
CCNc1nc(NC(C)C)nc(Oc2ccc(OCCOc3ccc(C)cc3)nn2)n1	Mdm2-MdmX inh 51.9 | Mdm2-MdmX conf inactive
CC=Cc1ccc2n(c1=O)C[C@@H]1[C@@H](CO)[C@H](C(=O)NCC3CC3)[C@H]2N1Cc1ccccc1OC (mixture of isomers)	none (no result: Peg3 promoter, HSP90 inh, KKLEB cytotox, CF NFkB inh, Mdm2-MdmX inh)
COc1ccc(/C=N/NC(=O)c2nc(-c3ccccc3)cc(-c3ccccc3)n2)cc1O	Mdm2-MdmX inh 56 | Mdm2-MdmX conf inactive | FLuc counter 121
COc1ccc(C(CCNCc2ccc(F)cc2)c2ccc(F)cc2)cc1 (stereo unspecified)	Peg3 promoter 80, LGR2 antag 59, Mdm2-MdmX inh 76 | Mdm2-MdmX conf inactive | FLuc counter 90
Cc1c(Cl)cccc1NC(=S)N=Nc1c(O)n(CN2CCOCC2)c2ccccc12	Mdm2-MdmX inh 81.9 (no result: LGR2 antag) | Mdm2-MdmX conf 63.1 | FLuc counter 51.4
CC(=O)c1c(C(C)=O)c(C)n(Cc2ccccc2)c1C	none
